Calls of active or inactive are those of the source. The calls were made as follows: active = hit-call score of the fitted dose curve at least 0.9, where 1 is the maximum; inactive = score below 0.9.

Read-out in test [1]: Tumor necrosis factor (Homo sapiens) (UniProt P01375)
In words: BSK_BT_xTNFa: BioMAP Diversity Plus: BT Assay for Tumor necrosis factor alpha (TNF-alpha) Biomarker Activity (AID 2284230). To be noted: primary human B cells with PBMC. A digest of the protocol: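 B cells with PBMC in co-culture, dosed and sampled at 24 h; secreted TNF-alpha measured by Luminex xMAP bead assay. Activity fitted in the gain direction against DMSO as negative control and baseline.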

Read-out in test [2]: Vascular cell adhesion molecule 1 (VCAM1), VCAM1 (gene 7412)
In words: BSK_MyoF_VCAM1: BioMAP Diversity Plus: MyoF Assay for Vascular cell adhesion molecule 1 (VCAM1) Biomarker Activity (AID 2284231). To be noted: primary human lung fibroblasts. A digest of the protocol: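 Primary human lung fibroblasts (BioMAP MyoF system) dosed with chemical, VCAM-1 measured by ELISA 24 hours later. Fitted in the positive direction against DMSO; parallel SRB staining assessed cytotoxicity.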

Read-out in test [3]: Collagen I, COL1A1 (gene 1277)
In words: BSK_MyoF_CollagenI: BioMAP Diversity Plus: MyoF Assay for Collagen I Biomarker Activity (AID 2284238). Particulars: primary human lung fibroblasts. A digest of the protocol:
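Primary human lung fibroblasts (MyoF system) treated 24 h; Collagen I quantified by ELISA and fitted in positive direction against DMSO. Parallel SRB total-protein staining assessed overt cytotoxicity.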

Read-out in test [4]: Collagen III, COL3A1 (gene 1281)
In words: BSK_MyoF_CollagenIII: BioMAP Diversity Plus: MyoF Assay for Collagen III Biomarker Activity (AID 2284239). Particulars: primary human lung fibroblasts. A digest of the protocol:
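Primary human lung fibroblasts (BioMAP MyoF system) exposed 24 h. Collagen III measured by ELISA; positive-direction fit relative to DMSO.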

Read-out in test [5]: Interleukin 17F (IL17F), IL17F (gene 112744)
In words: BSK_BT_xIL17F: BioMAP Diversity Plus: BT Assay for Interleukin 17F (IL17F) Biomarker Activity (AID 2284243). To be noted: primary human B cells with PBMC. A digest of the protocol: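 Human PBMC co-cultured with B cells, compound exposure 24 h; secreted IL-17F quantified by Luminex xMAP, referenced to DMSO control. PBMC viability measured in parallel by Alamar Blue reduction.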

Read-out in test [6]: Actin alpha 1 (ACTA1), ACTA1 (gene 58)
In words: BSK_MyoF_ACTA1: BioMAP Diversity Plus: MyoF Assay for Actin alpha 1 (ACTA1) Biomarker Activity (AID 2284244). Particulars: primary human lung fibroblasts. A digest of the protocol:
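ELISA read-out of a-SMA in primary human lung fibroblast cultures, 24 h post-dosing. Activity scored in the positive direction versus DMSO baseline.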

Read-out in test [7]: Interleukin 2 (IL2), IL2 (gene 3558)
In words: BSK_BT_xIL2: BioMAP Diversity Plus: BT Assay for Interleukin 2 (IL2) Biomarker Activity (AID 2284245). To be noted: primary human B cells with PBMC. A digest of the protocol: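 Readout: supernatant IL-2 via Luminex xMAP after 24 h chemical dosing of a B cell/PBMC primary human co-culture. DMSO serves as negative control and baseline; increases in signal were fitted.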

Read-out in test [8]: Basic fibroblast growth factor (bFGF), FGF2 (gene 2247)
In words: BSK_MyoF_bFGF: BioMAP Diversity Plus: MyoF Assay for Basic fibroblast growth factor (bFGF) Biomarker Activity (AID 2284246). To be noted: primary human lung fibroblasts. A digest of the protocol:
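Primary human lung fibroblast culture, 24 h compound exposure; ELISA read-out of bFGF. Positive-direction fit vs DMSO baseline. Cytotoxicity: SRB stain (0.1% SRB, 10% TCA fixation, 560 nm) in parallel wells.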

Read-out in test [9]: Collagen IV, COL4A1 (gene 1282)
In words: BSK_MyoF_CollagenIV: BioMAP Diversity Plus: MyoF Assay for Collagen IV Biomarker Activity (AID 2284247). Particulars: primary human lung fibroblasts. A digest of the protocol:
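ELISA read-out of Collagen IV in lung fibroblast cultures, 24 h post-dosing; gain of signal relative to DMSO vehicle baseline defines activity.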

Chain of Tumor necrosis factor (Homo sapiens) (P01375 whole entry, looked up): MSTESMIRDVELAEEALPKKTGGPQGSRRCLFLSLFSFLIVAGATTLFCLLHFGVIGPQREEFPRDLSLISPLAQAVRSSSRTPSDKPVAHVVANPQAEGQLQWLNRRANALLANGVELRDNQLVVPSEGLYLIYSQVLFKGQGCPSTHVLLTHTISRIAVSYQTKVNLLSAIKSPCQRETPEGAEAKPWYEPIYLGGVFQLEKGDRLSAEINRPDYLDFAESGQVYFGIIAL

`FC(F)(F)C(F)(F)C(F)(F)C(F)(F)C(F)(F)C(F)(F)C(F)(F)CCI`: the result in [1], in test [2], in [3], in test [4], in test [5] and in test [6] was inactive. For the same molecule, the result in test [7] and in [8] was inactive.
As to `O=C1c2c(O)ccc(Nc3ccc(CCO)cc3)c2C(=O)c2c([N+](=O)[O-])ccc(O)c21`, the result in test [1], in test [7] and in test [8] was inactive. Moreover, the half-maximal activity concentration (AC50) is 20 µM (active) in [2]; 28.9 µM (active) in [3]; 30.2 µM (active) in [4]; 35.3 µM (active) in [5]; 25.6 µM (active) in test [6].
`CCN(CC)c1ccc(N=Nc2ccccc2)cc1`: the AC50 in test [1] was 31 µM (active); in [2] it was 20 µM (active); in [3], 20 µM (active); in [5], 31 µM (active); in [6] it was 23.8 µM (active); in test [7] it was 32.6 µM (active). In addition, the AC50 in test [9] is 9.37 µM (active). The result in test [4] and in [8] was inactive.
As for `Cc1cnccn1`, the result in test [1], in [2], in [3], in test [4], in test [5] and in test [6] was inactive. The result in test [7], in test [8] and in test [9] was inactive.
For the molecule `CCN(CC)c1ccc2c(c1)Oc1cc(N(CC)CC)ccc1C21OC(=O)c2ccccc21`, the outcome in test [1], in [2], in test [3], in [4], in [5] and in test [6] was inactive. Moreover, the result in test [7], in test [8] and in [9] was inactive.
As to `FC(F)(F)C(F)(F)C(F)(F)C(F)(F)C(F)(F)C(F)(F)CC[Si](Cl)(Cl)Cl`, the outcome in [1], in test [2], in [3], in test [4], in test [5] and in [6] was inactive. Moreover, the result in test [7], in test [8] and in test [9] was inactive.
Consider `NC(=O)C(F)(F)C(F)(F)C(F)(F)C(F)F`, for which the result in [1], in test [2], in test [3], in test [4], in [5] and in test [6] was inactive. Further, the outcome in test [7] and in test [8] was inactive.
`O=S(=O)(O)CCC(F)(F)C(F)(F)C(F)(F)C(F)(F)C(F)(F)C(F)(F)C(F)(F)C(F)(F)F`: the outcome in [1], in test [2], in test [3], in test [4], in test [5] and in [6] was inactive. Moreover, the outcome in test [7], in test [8] and in test [9] was inactive.
On to `OCC(F)(F)C(F)(F)C(F)(F)C(F)(F)C(F)(F)C(F)(F)CO`, for which the outcome in [1], in test [2], in [3], in [4], in [5] and in test [6] was inactive. The outcome in [7] and in [8] was inactive.
For `CC(C)(C)c1cc(CCC(=O)NCCCCCCNC(=O)CCc2cc(C(C)(C)C)c(O)c(C(C)(C)C)c2)cc(C(C)(C)C)c1O`, the outcome in test [1], in [2], in [3], in test [4], in [6] and in [8] was inactive. The results for the AC50 in test [5] and in test [7] were 5.33 µM (active) and 1.36 µM (active), respectively.
On to `O=C(Cl)C(F)(F)C(F)(F)C(F)(F)C(F)(F)C(F)(F)C(F)(F)F`, for which the outcome in test [1], in test [2], in test [3], in test [4], in [5] and in test [6] was inactive. Besides, the result in test [7], in [8] and in test [9] was inactive.
`CC(C)CCCC(C)CCO` (stereo unspecified): the outcome in [1], in test [5], in test [7] and in test [8] was inactive. For the same molecule, the concentration at half-maximal activity (AC50) in [2] was 29.9 µM (active); in test [3], 31.6 µM (active); in test [4] it was 35.3 µM (active); in [6], 30.9 µM (active).
As to `OCC(O)CC(F)(F)C(F)(F)C(F)(F)C(F)(F)C(F)(F)C(F)(F)C(F)(F)C(F)(F)F` (stereo unspecified), the outcome in test [1], in [2], in [3], in test [4], in test [5] and in test [6] was inactive. The outcome in test [7], in test [8] and in test [9] was inactive.
Consider `NCC(F)(F)C(F)(F)C(F)(F)C(F)(F)C(F)(F)C(F)(F)C(F)(F)C(F)(F)F`, for which the outcome in test [1], in test [2], in [3], in test [4], in test [5] and in [6] was inactive. Besides, the result in test [7], in test [8] and in [9] was inactive.
In the case of `CCOC(=O)CC(=O)C(F)(F)C(F)(F)F`, the result in test [1], in test [2], in test [3], in [4], in [5] and in test [6] was inactive. Moreover, the result in [7] and in [8] was inactive.
Turning to `O=C1C=CC(=O)N1c1ccc(Cc2ccc(N3C(=O)C=CC3=O)cc2)cc1`, the AC50 in test [1] was 4.89 µM (active); in [2], 3.05 µM (active); in test [3], 2.69 µM (active); in test [4], 3.46 µM (active); in test [5] it was 2.45 µM (active); in test [6], 2.79 µM (active). In addition, the values for the AC50 in test [7], in test [8] and in test [9] were 4.5 µM (active), 5.53 µM (active) and 1.99 µM (active), respectively.
On to `NCC(F)(F)C(F)(F)C(F)(F)C(F)(F)C(F)(F)C(F)(F)F`, for which the result in test [1], in test [2], in [3], in test [4], in [5] and in test [6] was inactive. Also, the outcome in [7], in [8] and in test [9] was inactive.

Usually AC50 stands for the concentration at which the activity in the assay is half-maximal.

Values taken from PubChem BioAssay (EPA / NIEHS).
